Many of the other results were omitted from the sample, so hits are more common in it than they were.
Pf Dd2 growth – blocks in vitro growth of P. falciparum Dd2; P. falciparum Dd2 growth, SYBR Green, 72 h; Potency, µM (top dose mostly 28.9 µM), without a hit: top-dose activity, negative = inhibition, hits mostly inhibitors; 120,000 tested, 4.3% active; AID 1347417; active = well fitted inhibition curve with a large enough effect;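 also: plate controls were DMSO vehicle for no effect and reference drug for full effect; nearly all actives have a fitted effect of over 65% in size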
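Readout: SYBR Green fluorescence, 485 nm excitation, 535 nm emission, after ~16 h lysis at 37C. Before that, Dd2-infected red cells (2.5% hematocrit) grew 72 h with compound, 29 uM top final concentration.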
Numbers without * were called inactive; i = inactive; [ ] = remark or other dose. Potency is read from the fitted curve at half-maximal effect.

SMILES	Pf Dd2 growth
COc1cccc(N2CC(C(=O)NCc3ccc4c(c3)OCO4)NC2=O)c1 (stereo not given)	16%
COCC[C@]1(O)CCN(C(=O)CCCc2cccs2)C[C@H]1C	-13%
N#Cc1cc(CN2CCCC(C(=O)Nc3cccc(-c4ccc(F)cc4)c3)C2)c[nH]1 (stereo not given)	10µM*
Cc1cc(C)n(CCNC(=O)c2ccc3c(c2)[nH]c(=O)n3C2CCC(O)CC2)n1 (stereo not given)	-8%
CCN1C(=O)COC[C@@H]1[C@H](O)c1ccc(NC(=O)c2cccs2)cc1	i
Cc1ccccc1Cn1c(=O)n(CC2CCC(C(=O)N3CCC(C)CC3)CC2)c(=O)c2sccc21 (stereo not given)	11µM*
Cc1cnc(CCNS(=O)(=O)c2ccc(C#N)cc2)n1C1CC1	-13%
COCC1CN(C(C)=O)CC12CCN(Cc1ccccc1C(F)(F)F)CC2 (stereo not given)	-24%
CCn1cc(S(=O)(=O)N2CC(Oc3cccc(-c4nc(C)no4)c3)C2)cn1	i[5.79 µM]
O=C1CCSC2(C(=O)N(Cc3ccc(F)cc3)c3ccccc32)N1c1ccccc1 (stereo not given)	-27%
O=C(NCCC1CCN(C(=O)Nc2cccc(F)c2)CC1)c1cc(F)ccc1F	-18%
OCC1CCCCN1CCNc1nccc(-c2cccnc2)n1 (stereo not given)	-30%
Cc1ccccc1Cn1nnc2c(=O)[nH]c(C3CCCN(C(=O)c4ccc(F)cc4)C3)nc21 (stereo not given)	-3%
O=C(CN1CCCCCC1)N1CC(Oc2ccccc2-c2nc(C3CC3)no2)C1	11µM*
Cc1ccc(N2CCC(NC(=O)c3ccc(F)cc3Cl)C2=O)cc1C (stereo not given)	10%
CN1CCN([C@H]2CCN(C(=O)c3ncc(F)cc3F)C[C@H]2CCCO)CC1	-21%
COc1ccccc1OC(C)C(=O)NCC1(N2CCOCC2)CCCCC1 (stereo not given)	i
COc1ccc(NC(=O)N[C@@H]2C=C[C@@H](c3c(C)nn(-c4ccccn4)c3C)C2)cc1	i
CC(=O)N1CC2(CCN(c3nc(C)cc(C(=O)O)n3)CC2)CC1C(=O)O (stereo not given)	-2%
CC(C)C[C@H](NC(=O)Cn1nc2c(cc1=O)CCCCC2)C(=O)O	-8%
Cc1nc(N2CCCC2)c2c(C(=O)N3CCN(c4ccc(F)cc4)CC3)c(C)oc2n1	-9%
COc1cc(C(=O)N2CCN(CCc3ccccn3)CC2)cc(OC)c1OC	2.8µM*
C#CCN[C@H]1C[C@@H]2c3[nH]c4ccccc4c3C[C@@H](C(=O)OC)N2[C@H](c2ccc(F)cc2)C1	13µM*
O=C(Cc1ccc(OC(F)(F)F)cc1)NCc1nnc2ccc(-c3ccc(F)cc3)nn12	i
C=CCOC(=O)C1=C(C)N(Cc2ccc(Br)cc2)C(=O)CC1c1ccccc1Cl (stereo not given)	-22%
SMILES	Pf Dd2 growth
O=C1CC2(CCN([S+](=O)([O-])c3cccc(C(F)(F)F)c3)CC2)Oc2ccccc21	i
COc1ccccc1NC(=O)c1sc2cccc(Cl)c2c1Cl	42%
COc1cc(CN2C[C@@H](CO)[C@H](NC(=O)c3ccccc3)C2)ccc1F	5.6µM*
Cn1c(CNC(=O)C2CCN(C(=O)N3CC4CC(C3)[C@H]3CCCC(=O)N3C4)CC2)nc2ccccc21 (stereo not given in full)	i
COc1cccc(CNC(=O)c2cc(-c3cccc(OC)c3)n[nH]2)c1	10%
O=C([C@@H]1C[C@H](F)CN1S(=O)(=O)c1cccc(C(F)(F)F)c1)N1CCCCC1	i
CCC[C@H]1CN(S(=O)(=O)c2cnn(CCC)c2)C[C@@H]1N	11µM*
Cc1cccc(N2CCN(c3ncnc4onc(C)c34)CC2)c1C	-5%
O=C1CCC2(CCCO2)CCN1Cc1ccc(F)c(F)c1 (stereo not given)	i
O=C(c1ccco1)n1nc(-c2ccc(Cl)cc2)nc1NCc1ccc(F)cc1	61%
C#CCn1c(=O)n(-c2cccc(Cl)c2C)c(=O)c2c3c(sc21)CN(C(C)=O)CC3	7%
NC(=O)CN1CCC(C(=O)N2C[C@@H](C(=O)O)[C@H](c3ccccc3)C2)CC1	-5%
O=C1CCN(C(=O)c2ccsc2)CCCOCCN1	23%
Cc1ccc(NC(=O)C2CCN(S(=O)(=O)c3c(C)noc3C)CC2)cc1C	-9%
O=C(NCc1ccc(F)cc1)c1nc(-c2cccc(C(F)(F)F)c2)c2cnccn12	2.5µM*
Clc1ccccc1CNc1nc2ccccc2c2nc(-c3ccccc3)nn12	i
Cc1c(/C=C(\C#N)C(=O)Nc2cccc(Cl)c2)c2ccccc2n1Cc1ccccc1Cl	3.2µM*
O=C(Cc1ccc(N(Cc2ccccc2)C(=O)c2ccco2)cc1)N1CCOCC1	i
COc1cc(=O)n2c(c1C(=O)Nc1cc(Cl)ccc1Cl)CCCC2	-18%
O=C(CN1C(=O)C2(SCC(=O)N2c2ccc(F)c(F)c2)c2ccccc21)Nc1cccc(Cl)c1 (stereo not given)	13µM*
CCOc1ccc(NC(=O)c2cc3nc(-c4ccc(OC)cc4)cc(C(F)(F)F)n3n2)cc1	70%
CC(=O)N1CC[C@H](c2nc3cc(C)ccc3o2)C1	-2%[44.1 µM]
Cc1nccn1CCN(C)C(C(=O)O)c1ccc(C(C)(C)C)cc1 (stereo not given)	-7%
Cc1oc2c(c1C(=O)N1CCOCC1)CN(CCC(C)C)CC2	-20%
Cc1nc(-c2c3n(c(=O)n(CC(=O)NCc4ccccc4Cl)c2=O)CCCCC3)no1	-1%
SMILES	Pf Dd2 growth
COc1cccc(CN2CCCC(c3nc(-c4cnccn4)no3)CCNC(=O)CC2)c1OC (stereo not given)	i
CCOC(=O)C1CCN(C(=O)C2CCN(c3nnc(C)c4c(C)n(-c5ccccc5)nc34)CC2)CC1	3.2µM*
COc1ccc([C@H]2C[C@@H](O)[C@@H](O)[C@@H]2NCc2ccccc2)cc1	-1%[44.1 µM]
C[S+](=O)([O-])N1Cc2ccccc2OC2(CCN(C(=O)c3cccc4[nH]ccc34)CC2)C1	-29%
Cc1ccc(-c2cc3c(=O)n(CCNC(=O)c4ccc5cc[nH]c5c4)ccn3n2)cc1C	i
Cc1cccc([C@H]2C[C@@H](O)[C@@H](O)[C@@H]2NC(=O)c2ccccc2)c1	-7%[44.1 µM]
COc1ccc(N2CC(C(=O)N3CCOCC3)NC2=O)cc1 (stereo not given)	17%[44.1 µM]
Cc1ccccc1CNC(=O)C1CCN(C(=O)c2ncn3c2COC(c2ccccc2)C3)CC1 (stereo not given)	i
O=C(NCC(F)(F)F)c1cc(C2CC2)nc2onc(C3CCCNC3)c12 (stereo not given)	2%
Cc1ccc(C)c(Cn2c3ccccc3c3cnn(CC(=O)NC(C)c4ccccc4)c(=O)c32)c1 (stereo not given)	27%
O=C(O)CCC(=O)N1CCC2(Cc3ccccc3N(C(=O)C3CCCC3)C2)C1 (stereo not given)	21%
COc1ccc(CNC(=O)[C@@H]2C[C@@H](c3ccc(F)cc3)N(Cc3ccccc3)C2)cc1OC	i
COCCCNC(=O)N1CCc2nn(C)c(=O)n2CC1	3%
CCOc1cccc(C(=O)N2CCC(c3nc4ccccc4s3)CC2)c1	87%
COc1ccc(NC(=O)C2(C)CCc3cnc(N4CCOCC4)nc32)cc1 (stereo not given)	i
CC(=O)NCC(=O)N1CCCn2cc(-c3ccc4c(c3)OCO4)nc21	-18%
Oc1cccc(Nc2ncnc3sc4c(c23)CCCC4)c1	-28%
C#CCN(C)Cc1nc(C2(O)CCN(C)CC2)cs1	1%[44.1 µM]
COc1ccccc1OCC(=O)NCC(c1ccc(Cl)cc1)N1CCOCC1 (stereo not given)	-20%
COc1ccc(-c2nc3ccccc3n2Cc2ccc(Cl)cc2)cc1	-10%
COc1ccc(S(=O)(=O)N2CCC3(CC2)CC(OCC2CC2)CCO3)cc1 (stereo not given)	3.5µM*

From PubChem BioAssay
